Experimental data reported in PubChem BioAssay (Tox21).
Records with an inconclusive call do not appear. Entries that show only a call come without a potency. Where a structure was tested more than once in an assay, its records may differ in their call. Active and inactive are the calls of the source. Unless noted, calls come from the whole dose curve.

Experiments:
[1] = Nuclear factor erythroid 2-related factor 2/antioxidant responsive element (Nrf2/ARE) small molecule agonists: qHTS cell viability counter screen in human keratinocytes (AID 1919968; active = well fitted curve in the direction sought with a large enough effect in the repeat runs; an effect the other way counts as inactive or inconclusive; note: nearly all actives have a fitted effect of over 55% in size; note: potency is the fitted concentration of half-maximal effect)
Outline: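 Parallel cytotoxicity read: KeratinoSens HaCaT cells, compound treatment 23 h, viability by CellTiter-Fluor fluorescence 1 h post-reagent.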

[2] = Nuclear factor erythroid 2-related factor 2/antioxidant responsive element (Nrf2/ARE) small molecule agonists: luciferase reporter gene qHTS assay in human keratinocytes (AID 1919969); note: nearly all actives have a fitted effect of over 35% in size; note: potency is the fitted concentration of half-maximal effect
[3] = biological target: Gonadotropin-releasing hormone receptor (Homo sapiens) (UniProt P30968); test: Human gonadotropin-releasing hormone receptor (GnRHR) small molecule agonists, calcium flux assay in GnRHR-HEK293 cells (AID 1920063); note: nearly all actives have a fitted effect of over 35% in size
Outline: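 Calcium flux, agonist mode, human GnRHR stably integrated in HEK293; dye 1 h at 37 C before compound; Ex/Em=480/540 kinetic read, 3 min; 15 concentrations, triplicate.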

[4] = biological target: KiSS-1 receptor (Homo sapiens) (UniProt Q969F8); test: Human kisspeptin (KISS1R) small molecule agonists, calcium flux assay in KISS1R-HEK293 cells (AID 1920064; active = well fitted curve in the direction sought with a large enough effect in the repeat runs; an effect the other way counts as inactive or inconclusive)
Outline: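 Triplicate 15-concentration series were applied to dye-loaded human KISS1R HEK293 cells, and agonist-evoked calcium fluorescence was captured for 3 min.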

[5] = G protein-coupled receptor (GPCR) small molecule agonists, calcium flux assay: HEK293 wild type cell line counter screen (AID 1920065)
Outline: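 Non-specific calcium responders were flagged by adding DMSO-dissolved compounds to dye-loaded cells and reading 480/540 nm fluorescence each second for 3 min; ATP served as positive control.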

[6] = p53 small molecule agonists, cell-based qHTS assay with human liver microsomes (AID 1963577);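 note: p53 response element beta-lactamase reporter cells with liver microsomes plus NADPH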
Outline: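 16 h, 37 C exposure of p53RE-bla cells to compounds with human liver microsomes and NADPH (0.5 mg/mL final each); detection via LiveBLAzer mixture, 2 h dark at room temperature.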

[7] = p53 small molecule agonists, cell-based qHTS assay with rat liver microsomes (AID 1963578)
Outline: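 With rat liver microsomes and NADPH present (0.5 mg/mL final each), p53RE-bla cells are treated with compound for 16 h at 37 C. LiveBLAzer detection mixture is then applied for 2 h at room temperature in the dark.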

[8] = p53 small molecule agonists, cell-based qHTS assay with human liver microsomes: qHTS cell viability counter screen (AID 1963579); note: nearly all actives have a fitted effect of over 45% in size
Outline: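 In this multiplexed counter screen, the reporter plates were subsequently treated with CellTiter-Glo so that cell viability, reflected by luminescence, could be recorded for p53RE-bla cells dosed 16 h with compounds under microsomal activation (HLM and NADPH).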

[9] = p53 small molecule agonists, cell-based qHTS assay with rat liver microsomes: qHTS cell viability counter screen (AID 1963580); note: nearly all actives have a fitted effect of over 45% in size
Outline: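 Rat liver microsome (0.5 mg/mL final) and NADPH (0.5 mg/mL final) co-incubation with compounds for 16 h at 37 C on HCT-116 p53RE-bla cells; cytotoxicity taken from intracellular ATP luminescence.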

[10] = p53 small molecule agonists, cell-based qHTS assay: qHTS cell viability counter screen (AID 1963581); note: nearly all actives have a fitted effect of over 45% in size
Outline: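 Multiplexed with the reporter read, a CellTiter-Glo step (30 min, room temperature) gauges ATP-based viability of HCT-116 p53RE-bla cells after 16 h compound incubation at 37 C.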

[11] = biological target: 5-hydroxytryptamine receptor 2A (Homo sapiens) (UniProt P28223); test: 5-hydroxytryptamine receptor 2A (HTR2A) small molecule antagonists, cell-based qHTS assay (AID 1963586); note: nearly all actives have a fitted effect of over 45% in size
Outline: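 CHO cells stably expressing human HTR2A were plated for 18 h at 37 C, then loaded with calcium dye for 1 h. Compounds were preincubated 5 min at room temperature before DOI (4 nM solution) was added. Kinetic fluorescence was read for 3 min.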

[12] = biological target: 5-hydroxytryptamine receptor 2A (Homo sapiens) (UniProt P28223); test: 5-hydroxytryptamine receptor 2A (HTR2A) small molecule agonists, cell-based qHTS assay (AID 1963587); note: nearly all actives have a fitted effect of over 30% in size
Outline: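 Kinetic calcium-flux fluorescence (2 min, 1 sec intervals) after compound addition in agonist mode. HTR2A-CHO cells were cultured 18 h, then dye-loaded 1 h at 37 C.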

[13] = biological target: Muscarinic acetylcholine receptor M1 (Homo sapiens) (UniProt P11229); test: Cholinergic receptor muscarinic 1 (CHRM1) small molecule antagonists, cell-based qHTS assay (AID 1963588); note: nearly all actives have a fitted effect of over 40% in size; note: potency is the fitted concentration of half-maximal effect
Outline: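 Compounds were tested at 15 concentrations in three independent runs. Dye-loaded CHRM1-CHO cells were exposed 5 min at room temperature before stimulation by acetylcholine added at 50nM. Intracellular calcium was read kinetically on FDSS for 3 min.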

[14] = cAMP Responsive Elements (CRE) small molecule antagonists, cell-based qHTS assay (AID 1963591; active = well fitted inhibition curve with a large enough effect in the signal ratio in the repeat runs, not every such curve was filed as active; the % refers to the signal ratio)
Outline: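 Fluorescence intensity from cleaved LiveBLAzer B/G substrate (2 h, room temperature) quantified CRE-bla activity in HEK 293T cells exposed 3 h to compound with 0.25 uM final NKH477.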

[15] = biological target: Beta-2 adrenergic receptor (Homo sapiens) (UniProt P07550); test: Adrenergic beta2 receptor (ADRB2) small molecule antagonists, cell-based qHTS assay (AID 1963592); note: series mostly up to about 92 µM; nearly all actives have a fitted effect of over 50% in size
Outline: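 Assay format: CHO-ADRB2 cells, 18-20hr seeding at 37C/5% CO2, then compound plus 1nM isoproterenol agonist mix for 0.5hr RT. Homogeneous time-resolved fluorescence cAMP detection after 1hr, expressed as 665/615 nm ratio.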

[16] = biological target: Beta-2 adrenergic receptor (Homo sapiens) (UniProt P07550); test: Adrenergic beta2 receptor (ADRB2) small molecule agonists, cell-based qHTS assay (AID 1963593);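 note: CHO cells stably overexpressing human ADRB2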
Outline: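 CHO cells stably over-expressing ADRB2 were plated overnight at 37C, then dosed with compounds plus a stimulation mix containing 100uM IBMX and 25uM Ro-20-1724 for 0.5hr at room temperature. cAMP was measured by HTRF competition, 1hr.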

[17] = biological target: D(2) dopamine receptor (Homo sapiens) (UniProt P14416); test: Dopamine D2 receptor (DRD2) small molecule antagonists, cell-based qHTS assay (AID 1963595; active = well fitted inhibition curve with a large enough effect in the signal ratio in the repeat runs, with a control signal flat; the % refers to the signal ratio)
Outline: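 Human DRD2 antagonist qHTS measuring cAMP by HTRF. The cells are exposed to compound for 10 min, then to NKH477 (200 nM) and quinpirole (12 nM) for 30 min at RT, with Ro20-1724 (0.1 mM) present throughout.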

[18] = biological target: Muscarinic acetylcholine receptor M1 (Homo sapiens) (UniProt P11229); test: Cholinergic receptor muscarinic 1 (CHRM1) small molecule agonists, cell-based qHTS assay (AID 1963589); note: nearly all actives have a fitted effect of over 35% in size
Outline: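 qHTS, 15-point titration, 3 independent runs: compounds pin-transferred onto dye-loaded CHRM1-CHO cells (human M1), calcium fluorescence followed every second to detect agonism.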

[19] = cAMP Responsive Elements (CRE) small molecule agonists, cell-based qHTS assay (AID 1963590)
Outline: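 Quantitative HTS for CRE agonists: HEK 293T CRE-bla cells, overnight plating, 3 h compound incubation at 37 C/5% CO2, then 2 h room-temperature LiveBLAzer B/G FRET substrate loading.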

[20] = biological target: D(2) dopamine receptor (Homo sapiens) (UniProt P14416); test: Dopamine D2 receptor (DRD2) small molecule agonists, cell-based qHTS assay (AID 1963594); note: nearly all actives have a fitted effect of over 35% in size
Outline: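 cAMP accumulation in DRD2-HEK293 cells measured by HTRF after 1 h detection; compounds added 10 min before NKH477 (200nM […]) forskolin-analogue stimulation, 30 min at room temperature, with Ro20-1724 present at 0.1 mM final.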

5-hydroxytryptamine receptor 2A (Homo sapiens), sequence (P28223 whole entry, looked up): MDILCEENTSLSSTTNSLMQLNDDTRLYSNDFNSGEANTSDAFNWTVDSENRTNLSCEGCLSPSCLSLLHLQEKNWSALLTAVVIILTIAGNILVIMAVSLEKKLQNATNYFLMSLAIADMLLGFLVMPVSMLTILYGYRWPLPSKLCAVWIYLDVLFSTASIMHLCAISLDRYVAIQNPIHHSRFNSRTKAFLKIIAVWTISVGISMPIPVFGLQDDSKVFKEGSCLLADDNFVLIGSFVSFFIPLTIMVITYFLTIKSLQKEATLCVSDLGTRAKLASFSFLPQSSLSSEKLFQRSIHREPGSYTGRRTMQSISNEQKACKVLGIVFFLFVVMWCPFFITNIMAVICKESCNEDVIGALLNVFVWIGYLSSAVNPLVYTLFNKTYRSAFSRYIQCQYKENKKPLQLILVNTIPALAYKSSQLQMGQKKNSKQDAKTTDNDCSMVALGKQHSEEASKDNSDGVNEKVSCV
Beta-2 adrenergic receptor (Homo sapiens), sequence (P07550 whole entry, looked up): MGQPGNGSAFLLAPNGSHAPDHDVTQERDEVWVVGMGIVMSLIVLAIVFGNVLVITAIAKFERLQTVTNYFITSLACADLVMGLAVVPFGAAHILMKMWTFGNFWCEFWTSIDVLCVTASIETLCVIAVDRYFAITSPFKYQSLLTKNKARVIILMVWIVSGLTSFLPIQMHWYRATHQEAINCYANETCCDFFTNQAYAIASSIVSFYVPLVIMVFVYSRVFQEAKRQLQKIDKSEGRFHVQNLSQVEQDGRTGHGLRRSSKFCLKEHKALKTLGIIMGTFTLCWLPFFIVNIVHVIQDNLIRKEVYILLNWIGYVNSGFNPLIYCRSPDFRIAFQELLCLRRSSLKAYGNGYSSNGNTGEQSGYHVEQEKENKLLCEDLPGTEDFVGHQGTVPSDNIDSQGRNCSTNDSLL
Gonadotropin-releasing hormone receptor (Homo sapiens), sequence (P30968 whole entry, looked up): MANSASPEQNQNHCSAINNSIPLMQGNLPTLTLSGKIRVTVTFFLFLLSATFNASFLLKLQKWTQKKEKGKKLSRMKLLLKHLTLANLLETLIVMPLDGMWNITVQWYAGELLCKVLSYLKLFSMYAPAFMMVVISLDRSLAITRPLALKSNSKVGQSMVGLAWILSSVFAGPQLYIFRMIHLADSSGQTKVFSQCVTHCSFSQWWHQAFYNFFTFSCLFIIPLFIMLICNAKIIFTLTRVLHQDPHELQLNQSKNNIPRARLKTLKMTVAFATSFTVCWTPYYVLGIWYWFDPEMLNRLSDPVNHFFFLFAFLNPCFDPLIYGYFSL
KiSS-1 receptor (Homo sapiens), sequence (Q969F8 whole entry, looked up): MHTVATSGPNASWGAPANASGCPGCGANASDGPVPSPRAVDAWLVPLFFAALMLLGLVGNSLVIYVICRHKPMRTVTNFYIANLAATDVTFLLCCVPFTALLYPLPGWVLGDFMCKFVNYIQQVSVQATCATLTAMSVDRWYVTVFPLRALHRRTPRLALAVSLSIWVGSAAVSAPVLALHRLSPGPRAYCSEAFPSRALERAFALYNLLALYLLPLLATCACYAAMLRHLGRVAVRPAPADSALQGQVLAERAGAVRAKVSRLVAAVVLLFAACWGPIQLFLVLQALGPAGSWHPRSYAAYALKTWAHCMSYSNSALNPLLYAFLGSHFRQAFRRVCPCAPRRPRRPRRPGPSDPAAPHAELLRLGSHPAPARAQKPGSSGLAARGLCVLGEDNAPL
Muscarinic acetylcholine receptor M1 (Homo sapiens), sequence (P11229 whole entry, looked up): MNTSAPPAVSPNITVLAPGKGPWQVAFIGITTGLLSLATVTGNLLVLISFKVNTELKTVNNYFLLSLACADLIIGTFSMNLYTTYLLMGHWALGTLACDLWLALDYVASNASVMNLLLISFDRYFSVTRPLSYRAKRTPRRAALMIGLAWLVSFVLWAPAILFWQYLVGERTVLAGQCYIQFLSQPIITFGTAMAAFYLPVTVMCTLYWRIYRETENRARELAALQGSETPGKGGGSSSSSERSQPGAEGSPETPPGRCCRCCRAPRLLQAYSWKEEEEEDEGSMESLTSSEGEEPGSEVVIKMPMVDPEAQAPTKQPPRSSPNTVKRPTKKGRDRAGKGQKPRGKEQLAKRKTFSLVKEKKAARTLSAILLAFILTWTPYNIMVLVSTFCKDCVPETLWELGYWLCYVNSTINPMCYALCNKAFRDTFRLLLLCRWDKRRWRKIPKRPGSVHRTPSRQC
D(2) dopamine receptor (Homo sapiens), sequence (P14416 whole entry, looked up): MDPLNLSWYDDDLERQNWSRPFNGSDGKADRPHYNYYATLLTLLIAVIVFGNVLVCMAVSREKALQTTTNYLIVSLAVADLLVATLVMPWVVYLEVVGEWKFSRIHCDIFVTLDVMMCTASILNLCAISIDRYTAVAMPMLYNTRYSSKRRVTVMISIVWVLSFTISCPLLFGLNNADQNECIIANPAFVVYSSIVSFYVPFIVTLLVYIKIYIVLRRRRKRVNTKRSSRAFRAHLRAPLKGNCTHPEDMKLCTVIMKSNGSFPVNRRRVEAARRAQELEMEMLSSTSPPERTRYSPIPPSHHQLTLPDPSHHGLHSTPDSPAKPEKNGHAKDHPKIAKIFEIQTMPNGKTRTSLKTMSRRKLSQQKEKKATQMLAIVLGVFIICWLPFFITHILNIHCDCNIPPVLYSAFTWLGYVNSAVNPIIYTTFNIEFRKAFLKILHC

| SMILES | Potency [1] | Potency [2] | Potency [3] | Potency [4] | Potency [5] | Potency [6] | Potency [7] | Potency [8] | Potency [9] | Potency [10] | Potency [11] | Potency [12] | Potency [13] | Potency [14] | Potency [15] | Potency [16] | Potency [17] | Potency [18] | Potency [19] | Potency [20] |
| --- | --- | --- | --- | --- | --- | --- | --- | --- | --- | --- | --- | --- | --- | --- | --- | --- | --- | --- | --- | --- |
| Cn1c(-c2ccccc2)cc(-c2ccccc2)[n+]1C | inactive | inactive | inactive | inactive | inactive | inactive | inactive | inactive | inactive | inactive | inactive | inactive | 6.66 µM (active) and inactive | inactive | inactive | inactive | inactive |  |  |  |
| CCCC1CCCCN1 (stereo not drawn) | inactive | inactive | inactive | inactive | inactive | inactive | inactive | inactive | inactive | inactive | inactive | inactive | inactive | inactive |  | inactive | inactive | inactive | inactive | inactive |
| Nc1ccc([N+](=O)[O-])cc1N | 13.7 µM (active) | 34.4 µM (active) | inactive | inactive | inactive | inactive | inactive | inactive | inactive | inactive | inactive | inactive | inactive |  |  |  | inactive | inactive | inactive | inactive |
| O=c1ccc(=O)[nH][nH]1 | inactive | inactive | inactive | inactive | inactive | inactive | inactive | inactive | inactive | inactive | inactive | inactive | inactive | inactive | inactive | inactive | inactive | inactive | inactive | inactive |
| CCOC(=O)C(C)OC(=O)c1cc(Oc2ccc(C(F)(F)F)cc2Cl)ccc1[N+](=O)[O-] (stereo not drawn) | inactive | inactive | inactive | inactive | inactive | inactive | inactive | inactive | inactive | inactive | inactive | inactive | inactive | inactive | inactive |  | inactive | inactive | inactive | inactive |
| CC(=O)CC(c1ccc(Cl)cc1)c1c(O)c2ccccc2oc1=O (stereo not drawn) | inactive | inactive | inactive | inactive | inactive | inactive | inactive | inactive | inactive | inactive | inactive | inactive |  | inactive | inactive | inactive |  | inactive | inactive | inactive |
| Clc1ccc(C(c2ccc(Cl)cc2)C(Cl)(Cl)Cl)cc1 | 38.8 µM (active) | inactive | inactive | inactive | inactive | inactive | inactive | inactive | inactive | inactive | inactive | inactive | inactive | inactive | inactive | inactive | inactive | inactive | inactive | inactive |
| Cc1ccc(N=CN(C)C=Nc2ccc(C)cc2C)c(C)c1 | 61.4 µM (active) and inactive | inactive | inactive | inactive | inactive | inactive | inactive | inactive | inactive | inactive |  |  |  | inactive |  | inactive | inactive |  | inactive | inactive |
| CCC12COCN1COC2 | inactive | inactive | inactive | inactive | inactive | inactive | inactive | inactive | inactive | inactive | inactive | inactive | inactive | inactive | inactive |  | inactive | inactive | inactive | inactive |
| CCC/C=N/O | inactive | inactive | inactive | inactive | inactive | inactive | inactive | inactive | inactive | inactive |  | inactive |  | inactive | inactive | inactive | inactive | inactive | inactive | inactive |
| O=P1(N(CCCl)CCCl)NCCCO1 (stereo not drawn) | inactive | inactive | inactive | inactive | inactive | inactive | inactive | inactive | inactive | inactive |  |  |  | inactive | inactive | inactive | inactive |  |  | inactive |
| Cl/C=C/CCl | inactive | inactive | inactive | inactive | inactive | inactive | inactive | inactive | inactive | inactive | inactive | inactive | inactive | inactive | inactive |  |  | inactive | inactive | inactive |
| c1ccc2c(c1)Nc1ccccc1S2 | inactive | 61.1 µM (active) and inactive | inactive | inactive | inactive | inactive | inactive | inactive | inactive | inactive |  |  |  | inactive | inactive |  | inactive |  | inactive | inactive |
| Brc1ccc(Br)cc1 | inactive | inactive | inactive | inactive | inactive | inactive | inactive | inactive | inactive | inactive | inactive | inactive | inactive | inactive | inactive |  | inactive | inactive | inactive | inactive |
| CCCCCCCCCCBr | inactive | inactive | inactive | inactive | inactive | inactive | inactive | inactive | inactive |  | inactive | inactive | inactive | inactive | inactive | inactive | inactive | inactive | inactive | inactive |
